“And” between values parts separate entries of the source, which are not always exact repeats. Equal entries are not always repeated. The campaign covered roughly 5,500 compounds. About 2,000 (36%) were called active. About 18% were inconclusive and are not listed. The list shows a part of the results. Values without a mark were called inactive. Rule as the data show it: active = normalized growth mostly below about 0.91 (no sharp cut-off); inconclusive = no clear call, values can overlap the other calls; inactive = mostly above about 0.92.
Test: chemical genetic growth profiling, strain panel (AID 1159580);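 also: tested at 20 µM; growth read once vehicle control cultures reached saturation at 30 °C; 1 = growth at the plate median or of vehicle wells; lower values mean less growth of the strain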
Settings: S. cerevisiae deletion strains, growth OD

COc1ccc2c(c1)OCC(Cc1ccc(OC)c(OC)c1)C2=O (stereo unspecified)
normalized growth (locus YAL013W, strain DEP1, stronger effect = lower value): 0.979
normalized growth (locus YAL021C, strain ccr4, stronger effect = lower value): 0.982
normalized growth (locus YAL026C, strain drs2, stronger effect = lower value): 0.928
normalized growth (locus YAL030W, strain snc1, stronger effect = lower value): 0.972
normalized growth (locus YBL061C, strain skt5, stronger effect = lower value): 0.959
normalized growth (locus YBR009C, strain hhf1, stronger effect = lower value): 0.941
normalized growth (locus YBR021W, strain FUR4, stronger effect = lower value): 0.905
normalized growth (locus YBR023C, strain chs3, stronger effect = lower value): 0.958
normalized growth (locus YBR171W, strain sec66, stronger effect = lower value): 0.96
normalized growth (locus YBR229C, strain ROT2, stronger effect = lower value): 0.993
normalized growth (locus YBR231C, strain swc5, stronger effect = lower value): 0.924
normalized growth (locus YBR279W, strain paf1, stronger effect = lower value): 0.973
normalized growth (locus YCL011C, strain gbp2, stronger effect = lower value): 0.96
normalized growth (locus YCL016C, strain dcc1, stronger effect = lower value): 0.969
normalized growth (locus YCL029C, strain bik1, stronger effect = lower value): 0.988
normalized growth (locus YCL061C, strain MRC1, stronger effect = lower value): 0.923
normalized growth (locus YCL069W, strain vba3, stronger effect = lower value): 0.967
normalized growth (locus YCR088W, strain abp1, stronger effect = lower value): 0.987
normalized growth (locus YDL005C, strain med2, stronger effect = lower value): 0.987
normalized growth (locus YDL035C, strain GPR1, stronger effect = lower value): 0.954
normalized growth (locus YDL040C, strain nat1, stronger effect = lower value): 0.982
normalized growth (locus YDL074C, strain BRE1, stronger effect = lower value): 0.928
normalized growth (locus YDL101C, strain DUN1, stronger effect = lower value): 0.982
normalized growth (locus YDL185W, strain tfp1, stronger effect = lower value): 0.999
normalized growth (locus YDL192W, strain arf1, stronger effect = lower value): 0.986
normalized growth (locus YDR001C, strain nth1, stronger effect = lower value): 0.973
normalized growth (locus YDR069C, strain doa4, stronger effect = lower value): 0.964
normalized growth (locus YDR101C, strain arx1, stronger effect = lower value): 0.974
normalized growth (locus YDR137W, strain rgp1, stronger effect = lower value): 0.933
normalized growth (locus YDR159W, strain sac3, stronger effect = lower value): 0.873
normalized growth (locus YDR162C, strain NBP2, stronger effect = lower value): 0.89
normalized growth (locus YDR195W, strain ref2): 1.06
normalized growth (locus YDR297W, strain sur2, stronger effect = lower value): 0.949
normalized growth (locus YDR318W, strain mcm21, stronger effect = lower value): 0.978
normalized growth (locus YDR334W, strain swr1, stronger effect = lower value): 0.98
normalized growth (locus YDR335W, strain msn5, stronger effect = lower value): 0.986
normalized growth (locus YDR388W, stronger effect = lower value): 1.01
normalized growth (locus YDR392W, strain spt3, stronger effect = lower value): 0.544 (active)
normalized growth (locus YDR502C, strain sam2, stronger effect = lower value): 0.973
normalized growth (locus YEL003W, strain gim4, stronger effect = lower value): 0.947
normalized growth (locus YEL037C, strain rad23, stronger effect = lower value): 0.986
normalized growth (locus YEL061C, strain CIN8 (second series), stronger effect = lower value): 0.985
normalized growth (locus YEL061C, strain CIN8, stronger effect = lower value): 0.987
normalized growth (locus YER015W, strain faa2, stronger effect = lower value): 0.968
normalized growth (locus YER016W, strain bim1, stronger effect = lower value): 0.976
normalized growth (locus YER110C, stronger effect = lower value): 0.988
normalized growth (locus YER111C, strain swi4, stronger effect = lower value): 0.982
normalized growth (locus YER155C, strain BEM2 (second series), stronger effect = lower value): 0.802 (active)
normalized growth (locus YER155C, strain BEM2, stronger effect = lower value): 0.999
normalized growth (locus YER167W, strain BCK2, stronger effect = lower value): 0.997
normalized growth (locus YFR010W, strain ubp6, stronger effect = lower value): 0.97
normalized growth (locus YGL078C, strain dbp3, stronger effect = lower value): 0.998
normalized growth (locus YGL086W, strain mad1, stronger effect = lower value): 0.965
normalized growth (locus YGL167C, strain pmr1, stronger effect = lower value): 0.964
normalized growth (locus YGL173C, strain kem1, stronger effect = lower value): 0.963
normalized growth (locus YGL227W, strain vid30, stronger effect = lower value): 0.974
normalized growth (locus YGL240W, strain doc1, stronger effect = lower value): 0.898
normalized growth (locus YGL248W, strain PDE1, stronger effect = lower value): 0.954
normalized growth (locus YGL253W, strain hxk2, stronger effect = lower value): 0.879 (active)
normalized growth (locus YGR078C, strain PAC10, stronger effect = lower value): 0.905
normalized growth (locus YGR135W, strain pre9, stronger effect = lower value): 0.993
normalized growth (locus YGR252W, strain gcn5, stronger effect = lower value): 0.834
normalized growth (locus YHR013C, strain ard1, stronger effect = lower value): 0.907
normalized growth (locus YHR027C, strain rpn1, stronger effect = lower value): 0.967
normalized growth (locus YHR030C, strain SLT2, stronger effect = lower value): 0.989 and 0.988
normalized growth (locus YHR079C, strain IRE1 (second series), stronger effect = lower value): 1
normalized growth (locus YHR079C, strain IRE1, stronger effect = lower value): 1.01
normalized growth (locus YHR094C, strain hxt1, stronger effect = lower value): 1.01
normalized growth (locus YHR129C, strain ARP1, stronger effect = lower value): 0.976
normalized growth (locus YHR142W, strain chs7, stronger effect = lower value): 0.897
normalized growth (locus YHR200W, strain rpn10, stronger effect = lower value): 0.992
normalized growth (locus YIL066C, strain RNR3, stronger effect = lower value): 0.915
normalized growth (locus YIL073C, strain SPO22, stronger effect = lower value): 0.925
normalized growth (locus YIL125W, strain kgd1, stronger effect = lower value): 0.991
normalized growth (locus YIR030C, strain dcg1, stronger effect = lower value): 0.99
normalized growth (locus YJL092W, strain hpr5, stronger effect = lower value): 0.981
normalized growth (locus YJL095W, strain BCK1 (second series), stronger effect = lower value): 0.979
normalized growth (locus YJL095W, strain BCK1, stronger effect = lower value): 0.887 and 1.01
normalized growth (locus YJL115W, strain asf1, stronger effect = lower value): 0.974
normalized growth (locus YJL129C, strain trk1, stronger effect = lower value): 0.892
normalized growth (locus YJL134W, strain LCB3, stronger effect = lower value): 0.994
normalized growth (locus YJL154C, strain vps35, stronger effect = lower value): 0.98
normalized growth (locus YJL164C, strain tpk1, stronger effect = lower value): 0.96
normalized growth (locus YJL166W, strain qcr8, stronger effect = lower value): 0.909
normalized growth (locus YJL168C, strain set2, stronger effect = lower value): 0.994
normalized growth (locus YJL187C, strain SWE1 (second series), stronger effect = lower value): 0.965
normalized growth (locus YJR043C, strain POL32, stronger effect = lower value): 0.97
normalized growth (locus YJR066W, strain TOR1, stronger effect = lower value): 0.955
normalized growth (locus YJR075W, strain HOC1, stronger effect = lower value): 0.972
normalized growth (locus YKL009W, strain mrt4, stronger effect = lower value): 0.984
normalized growth (locus YKL068W, stronger effect = lower value): 0.982
normalized growth (locus YKL085W, strain MDH1 (second series), stronger effect = lower value): 0.995
normalized growth (locus YKL085W, strain MDH1, stronger effect = lower value): 0.995
normalized growth (locus YKL160W, strain elf1, stronger effect = lower value): 0.955
normalized growth (locus YKR001C, strain vps1, stronger effect = lower value): 0.998
normalized growth (locus YKR026C, strain gcn3, stronger effect = lower value): 0.976
normalized growth (locus YKR091W, strain srl3, stronger effect = lower value): 0.991
normalized growth (locus YLL001W, strain dnm1, stronger effect = lower value): 0.897 (active)
normalized growth (locus YLL026W, stronger effect = lower value): 0.963
normalized growth (locus YLL041C, strain sdh2, stronger effect = lower value): 0.983
normalized growth (locus YLR027C, strain aat2, stronger effect = lower value): 0.922 (active)
normalized growth (locus YLR039C, strain RIC1, stronger effect = lower value): 0.958
normalized growth (locus YLR058C, strain SHM2, stronger effect = lower value): 0.98
normalized growth (locus YLR102C, strain apc9, stronger effect = lower value): 0.998
normalized growth (locus YLR113W, strain HOG1, stronger effect = lower value): 0.931
normalized growth (locus YLR221C, strain rsa3, stronger effect = lower value): 0.922
normalized growth (locus YLR258W, strain gsy2, stronger effect = lower value): 0.968
normalized growth (locus YLR262C, strain YPT6 (second series), stronger effect = lower value): 0.88
normalized growth (locus YLR262C, strain YPT6, stronger effect = lower value): 0.869
normalized growth (locus YLR268W, strain sec22, stronger effect = lower value): 0.963
normalized growth (locus YLR320W, strain mms22, stronger effect = lower value): 0.879
normalized growth (locus YLR330W, strain CHS5, stronger effect = lower value): 0.961
normalized growth (locus YLR342W, strain FKS1 (second series), stronger effect = lower value): 0.921
normalized growth (locus YLR342W, strain FKS1, stronger effect = lower value): 0.951
normalized growth (locus YLR357W, strain rsc2, stronger effect = lower value): 0.945
normalized growth (locus YLR370C, strain arc18, stronger effect = lower value): 0.972
normalized growth (locus YLR371W, strain rom2, stronger effect = lower value): 0.985
normalized growth (locus YLR384C, strain iki3, stronger effect = lower value): 0.976
normalized growth (locus YLR418C, strain cdc73, stronger effect = lower value): 0.842
normalized growth (locus YML016C, strain PPZ1, stronger effect = lower value): 0.995
normalized growth (locus YML032C, strain rad52, stronger effect = lower value): 0.984
normalized growth (locus YML120C, strain ndi1, stronger effect = lower value): 0.965
normalized growth (locus YML124C, strain tub3, stronger effect = lower value): 0.986
normalized growth (locus YMR058W, strain fet3, stronger effect = lower value): 0.938
normalized growth (locus YMR078C, strain ctf18, stronger effect = lower value): 1
normalized growth (locus YMR125W, strain sto1, stronger effect = lower value): 0.994
normalized growth (locus YMR129W, stronger effect = lower value): 0.981
normalized growth (locus YMR205C, strain PFK2, stronger effect = lower value): 0.896
normalized growth (locus YMR223W, strain ubp8, stronger effect = lower value): 1
normalized growth (locus YMR231W, strain pep5, stronger effect = lower value): 0.993
normalized growth (locus YMR307W, strain GAS1, stronger effect = lower value): 0.83
normalized growth (locus YNL067W, strain RPL9B, stronger effect = lower value): 0.968
normalized growth (locus YNL071W, strain lat1, stronger effect = lower value): 0.82 (active)
normalized growth (locus YNL128W, strain TEP1, stronger effect = lower value): 0.991
normalized growth (locus YNL183C, strain NPR1, stronger effect = lower value): 0.961
normalized growth (locus YNL209W, strain ssb2, stronger effect = lower value): 0.987
normalized growth (locus YNL233W, strain BNI4, stronger effect = lower value): 0.919
normalized growth (locus YNL248C, strain rpa49, stronger effect = lower value): 0.928
normalized growth (locus YNL250W, strain rad50, stronger effect = lower value): 0.998
normalized growth (locus YNL271C, strain bni1, stronger effect = lower value): 0.989
normalized growth (locus YNL298W, strain CLA4, stronger effect = lower value): 0.98
normalized growth (locus YNL307C, strain MCK1, stronger effect = lower value): 0.894 (active)
normalized growth (locus YNL322C, strain KRE1 (second series), stronger effect = lower value): 0.982
normalized growth (locus YNL322C, strain KRE1, stronger effect = lower value): 0.985
normalized growth (locus YNR049C, strain mso1, stronger effect = lower value): 0.985
normalized growth (locus YNR052C, strain pop2, stronger effect = lower value): 0.989
normalized growth (locus YOL006C, strain TOP1, stronger effect = lower value): 0.784
normalized growth (locus YOL012C, strain htz1): 0.731
normalized growth (locus YOL147C, strain pex11, stronger effect = lower value): 0.98
normalized growth (locus YOR001W, strain rrp6, stronger effect = lower value): 0.923
normalized growth (locus YOR061W, strain CKA2, stronger effect = lower value): 0.984
normalized growth (locus YOR069W, strain VPS5, stronger effect = lower value): 0.993
normalized growth (locus YOR070C, strain gyp1, stronger effect = lower value): 0.937
normalized growth (locus YOR080W, strain dia2, stronger effect = lower value): 0.967
normalized growth (locus YOR083W, strain WHI5, stronger effect = lower value): 0.936
normalized growth (locus YOR106W, strain vam3, stronger effect = lower value): 0.978
normalized growth (locus YOR136W, strain idh2, stronger effect = lower value): 0.99
normalized growth (locus YOR144C, strain elg1, stronger effect = lower value): 0.978
normalized growth (locus YOR184W, strain ser1, stronger effect = lower value): 0.884
normalized growth (locus YOR231W, strain MKK1, stronger effect = lower value): 1.02
normalized growth (locus YOR265W, strain rbl2, stronger effect = lower value): 1
normalized growth (locus YOR270C, strain vph1, stronger effect = lower value): 0.821
normalized growth (locus YOR290C, strain snf2, stronger effect = lower value): 0.935
normalized growth (locus YOR316C, strain cot1, stronger effect = lower value): 1
normalized growth (locus YPL051W, strain arl3, stronger effect = lower value): 0.922
normalized growth (locus YPL055C, strain LGE1, stronger effect = lower value): 0.896
normalized growth (locus YPL078C, strain atp4, stronger effect = lower value): 0.939
normalized growth (locus YPL106C, strain sse1, stronger effect = lower value): 0.94
normalized growth (locus YPL240C, strain hsp82, stronger effect = lower value): 0.993
normalized growth (locus YPL241C, strain CIN2, stronger effect = lower value): 0.99
normalized growth (locus YPL256C, strain CLN2, stronger effect = lower value): 1.02
normalized growth (locus YPR119W, strain clb2, stronger effect = lower value): 0.98
normalized growth (locus YPR141C, strain kar3, stronger effect = lower value): 0.992
normalized growth (locus YPR163C, strain tif3, stronger effect = lower value): 0.969
normalized growth (locus YPR167C, strain met16, stronger effect = lower value): 0.965
normalized growth (strain wtn01, stronger effect = lower value): 0.971

Source: PubChem BioAssay AID1159580 (chemical genetic matrix, 2015)
